TcdB inh = blocks C. difficile toxin B glycohydrolase activity; P18177; inhibition, % at 9.99 µM; 0.24% of 350,000 active; TcdB glycohydrolase enzymatic assay, plate reader; in the data active = inhibition above about 10%
Sa RN4220 lethal = kills Staphylococcus aureus RN4220; S. aureus RN4220 growth, OD600, 16 h; inhibition, % (concentration not given with the values); AID 1259311; 0.33% of 330,000 active; in the data active = inhibition above about 85%;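 also: plate controls were untreated cells for no effect and reference antibiotic for full effect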
ugtP null kill = growth inhibition of S. aureus ugtP deletion strain. 0.54% of 330,000 active. growth inhibition, % (no concentration beside the values). S. aureus RN4220 ugtP deletion, OD600 growth, 16 h; in the data active = growth inhibition above about 68%;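 also: plate controls were untreated wells for no effect and antibiotic for full effect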
PrP UTR inh = inhibition of PrP 5' UTR reporter expression; inhibition, % (test concentration not listed); 0.35% of 340,000 active; cell-based PrP 5' UTR mRNA reporter, plate reader; AID 488862; in the data active = inhibition above about 52%; also: 0 = median of the neutral control wells
PfHsp40 rescue = compounds rescuing yeast from Plasmodium falciparum HSP40 toxicity; S. cerevisiae expressing PfHsp40, growth rescue, ATP luminescence; growth rescue, % at 12.5 µM; 0.68% of 340,000 active; AID 504582; in the data active = growth rescue above about 28%, passing the limit was not always enough;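 also: yeast W303a lacking pdr1 and pdr3 grown in galactose medium; growth measured after three days at 30 °C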
The depositor's hits bear a star; / = not tested or not shown. A selection: hits, their analogues and other compounds. The true share with any hit is near 1.2%.

SMILES	TcdB inh	Sa RN4220 lethal	ugtP null kill	PrP UTR inh	PfHsp40 rescue
CCOC(=O)CC1=C(C(=O)OCC)C2(C(=O)Nc3ccccc32)C(C#N)=C(N)O1 (stereo not drawn)	/	53.3	44.0	-1.6	1.0
COCCNC(=O)C[C@H]1C[C@@H]2c3cc(NC(=O)CC4CC4)ccc3O[C@@H]2[C@@H](CO)O1	0.0	/	/	/	/
Cc1noc(C)c1NC(=O)N[C@@H]1CC[C@@H](CCNC(=O)C2CCCC2)O[C@H]1CO	-2.2	/	/	/	/
O=C(CCCC(=O)Nc1cccc(Br)c1)N/N=C/c1cc([N+](=O)[O-])ccc1O	0.9	/	/	-0.9	0.5
O=C1C2C3C=CC(C3)C2C(=O)N1CNc1ccccn1 (stereo not drawn)	/	4.6	2.0	-22.2	43.6*
Nc1ccc2nc(-c3cccs3)[nH]c2c1	12.6*	1.5	2.3	-62.4	1.2
O=S1(=O)C=C(Sc2nc3cc(Cl)ccc3o2)c2ccccc21	/	42.4	90.6*	-30.8	1.0
CC(C)(C)c1ccc(/C=N/OCC(=O)NCc2ccc(F)cc2)cc1	-2.8	/	/	-6.1	73.6*
CCC(NC(=S)NCc1ccc(F)cc1)c1ccc(C(C)C)cc1 (stereo not drawn)	0.3	-5.0	-20.7	-22.9	472.4*
Cc1nc2ccc(NC(=O)c3cccs3)cc2s1	0.6	1.9	24.6	-50.6	37.1*
Fc1ccc(Nc2nc(N/N=C/c3ccco3)nc(N3CCCCC3)n2)cc1	1.0	/	/	-11.1	101.8*
COc1ccc(Cl)cc1C(=O)CSc1nnnn1C1CCCCC1	/	2.6	-2.0	-23.7	7.2
C[C@H]1CN([C@@H](C)CO)C(=O)CCCn2nncc2CO[C@@H]1CN(C)C(=O)Nc1ccc(F)cc1	0.0	/	/	/	/
Cc1cc(C)cc(NS(=O)(=O)c2cnc(Cl)c(Cl)c2)c1	/	9.6	-30.5	-3.9	-0.3
O=C1C=C(c2ccccc2)CC(c2cccs2)C1n1cnc([N+](=O)[O-])c1 (stereo not drawn)	/	-0.4	-3.9	-4.7	-2.5
CCCCOc1ccc(-c2csc(N)n2)cc1[N+](=O)[O-]	/	8.5	8.3	-79.0	140.9*
CO[C@H]1CN(C)C(=O)c2ccc(NC(C)=O)cc2OC[C@H](C)N(Cc2ccccc2C(=O)O)C[C@H]1C	0.2	/	/	/	/
CC(=O)N/C(=C\c1ccccc1)C(=O)Nc1ccc(O)cc1	13.4*	1.8	3.5	-17.8	-0.9
CNC[C@H]1OCCCC[C@H](C)Oc2ccc(NC(=O)Nc3ccccc3)cc2C(=O)N([C@@H](C)CO)C[C@@H]1C	1.0	/	/	/	/
CCCC(=O)N1CCC2(CC1)CN(Cc1cccnc1)[C@@H](CO)c1[nH]c3cc(OC)ccc3c12	0.2	/	/	/	/
Cc1ccc(S(=O)(=O)N(C)C[C@@H]2OCCCC[C@@H](C)Oc3ccc(NS(C)(=O)=O)cc3C(=O)N([C@H](C)CO)C[C@@H]2C)cc1	0.3	/	/	/	/
O=C(Nc1ccc(Cl)c(Cl)c1)C1=Cc2ccccc2OC1	/	86.5*	98.4*	-76.1	1.1
COC(=O)C1=C(c2ccc(F)cc2OCc2ccccc2)C[C@@H]2CC[C@H]1N2C(=O)N1CCCC1	10.3*	/	/	-23.3	0.0
Cc1ccc(NC(=O)CCC(=O)N/N=C/c2cc([N+](=O)[O-])ccc2O)cc1	/	/	/	-11.1	-1.4
Cc1noc(C)c1NC(=O)N(C)C[C@@H]1Oc2ccc(NS(=O)(=O)c3ccc(F)cc3)cc2CC(=O)N([C@H](C)CO)C[C@@H]1C	1.3	/	/	/	/
SMILES	TcdB inh	Sa RN4220 lethal	ugtP null kill	PrP UTR inh	PfHsp40 rescue
COCC#Cc1cnc2c(c1)C(=O)N([C@@H](C)CO)C[C@@H](C)[C@H](CN(C)C(=O)CN1CCOCC1)O2	2.1	/	/	/	/
CCCCSc1nc(C)cc(SCC(=O)N/N=C/c2cccc(OC)c2O)n1	/	/	/	16.8	103.5*
ON=Cc1cc(Br)cc(Br)c1OCc1ccccc1	/	-12.1	90.6*	/	/
CC(C)NC(=S)NN=Cc1ccc(N2CCOCC2)cc1	/	0.3	-0.6	/	/
CC(=O)Oc1c(C)cc(Cl)cc1C(=O)Nc1ccc([N+](=O)[O-])cc1Cl	0.2	97.9*	96.0*	-102.3	5.5
CC1CCc2sc(C(=O)NN=CC3CCCCC3)cc2C1 (stereo not drawn)	/	4.1	8.8	/	/
COc1cc2c(c(OC)c1OC)-c1ccc(O)c(=O)cc1[C@@H](N)CC2	0.8	-1.9	5.3	-13.1	352.2*
O=C(N/N=C/c1ccc(O)c2ncccc12)c1cccc(Br)c1	1.8	/	/	13.1	104.9*
COc1cc(C=NO)cc(Br)c1OCc1cccc(Cl)c1	/	-1.7	76.1	/	/
CC(C)Cn1c(N)c(C(=O)COC(=O)C2Cc3ccccc3CN2S(C)(=O)=O)c(=O)n(C)c1=O (stereo not drawn)	2.7	1.9	-2.9	-1.0	50.2*
Cc1ccccc1NC(C)C(=O)N/N=C/c1ccccc1OCc1cccc(Br)c1 (stereo not drawn)	/	/	/	-11.2	35.2*
Cc1ccc(S(=O)(=O)Nc2ccc3c(c2)CC(=O)N([C@H](C)CO)C[C@@H](C)[C@@H](CN(C)C(=O)NC(C)C)O3)cc1	-2.9	/	/	/	/
O=[N+]([O-])c1cccc(C(=Nc2ccccc2Cl)NO)c1	/	6.8	9.7	-0.7	0.1
O=C(c1ccc(Br)cc1)C(CN1CCOCC1)c1ccccc1 (stereo not drawn)	0.2	92.8*	100.2*	-2.7	0.6
COc1ccc(CN(C)C(=O)c2ccc(NS(=O)(=O)c3ccccc3)cc2)c(OC)c1	-1.1	1.6	45.0	-2.1	0.2
COc1ccc(S(=O)(=O)N[C@H]2CC[C@H](CC(=O)NCCc3ccccc3)O[C@@H]2CO)cc1	0.4	/	/	/	/
CCC(=O)N1[C@@H]2c3ccc(C4=CCCCC4)c(=O)n3C[C@@H]2[C@@H](CO)[C@@H]1C(=O)Nc1nccs1	-0.1	/	/	/	/
Cc1ccc(S(=O)(=O)Oc2ccc(/C=N/NC(=O)c3nn(C)cc3[N+](=O)[O-])cc2)cc1	13.9*	/	/	-0.6	1.0
Cn1nnnc1SCC1=C(C(=O)O)N2C(=O)[C@@H](NC(=O)[C@H](O)c3ccccc3)[C@H]2SC1	/	/	/	10.3	-0.6
COC(=O)c1ccc(-c2ccco2)n1Cc1cccc(C)c1	/	-2.7	94.5*	-4.4	-0.1
O=C(C[C@@H]1C[C@H]2c3cc(NC(=O)Nc4ccccc4F)ccc3O[C@H]2[C@H](CO)O1)NC1CCCCC1	0.5	/	/	/	/
CC(=O)/C(C#N)=C1\NC(=O)C(Cc2ccccc2Cl)S1 (stereo not drawn)	/	27.2	17.6	2.5	39.3*
CC(C)c1cn(CC[C@@H]2CC[C@@H](NC(=O)C3CCOCC3)[C@H](CO)O2)nn1	-0.2	/	/	/	/
COc1cc(/C=N/NC(N)=S)cc(Br)c1OCc1ccccc1F	/	/	/	-13.6	3.1
O=C(COC(=O)c1ccc2c(c1Cl)C(=O)c1ccccc1C2=O)NC1CC1	1.2	87.2*	79.8	-22.0	0.8
CCCS(=O)(=O)c1nnnn1-c1cccc(OC)c1	/	15.5	41.7	10.4	408.2*
CCOC(=O)c1sc(NN=Cc2cc(Br)c(O)c(OC)c2)nc1C	/	0.7	-12.0	/	/
C[C@@H]1CCCCO[C@@H](CN(C)C(=O)NC2CCCCC2)[C@H](C)CN([C@@H](C)CO)C(=O)c2cc(NC(=O)CCCN(C)C)ccc2O1	0.0	/	/	/	/
CC1CN(C(C)CO)C(=O)c2cccc(NC(=O)Nc3ccc4c(c3)OCO4)c2OC1CN(C)C(=O)Nc1ccc(C(F)(F)F)cc1 (stereo not drawn)	/	-3.4	-12.4	/	/
CCCc1cn(CC[C@@H]2CC[C@H](NC(=O)C3CCOCC3)[C@@H](CO)O2)nn1	-3.4	/	/	/	/

Screening data: PubChem, several laboratories
